Source: PubChem
Hits are enriched below; roughly 8% of the tested compounds scored in any of these assays.
HT1080 IDH1KD tx: qHTS for induction of synthetic lethality in tumor cells producing 2HG: qHTS for the HT-1080-IDH1KD cell line. Potency, µM (highest dose often 46.1 µM), actives largely listed as cytotoxic. HT-1080 IDH1 knockdown viability, ATP luminescence, 48 h. 360,000 tested, 2% active
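HT-1080-IDH1KD cells (IDH1 knocked down), 750/well in RPMI with 5% FBS, treated with compound 48 h at 37 degrees C. Viability by CellTiter-Glo luminescence, normalised to DMSO and no-cell wells; concentration-response curves classed.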
KB-3-1 tox: qHTS assay for MDR1-selective chemotherapeutics: Primary screen using the parental adenocarcinoma cell KB-3-1 | KB-3-1 viability, CellTiter-Glo ATP luminescence, 72 h | Potency, µM (doses to about 46.1 µM), usual class: cytotoxic | 400,000 tested, 1.4% active; also: nearly all actives have a fitted effect of over 60% in size
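Cytotoxicity in the drug-sensitive parental line KB-3-1 was scored as loss of CellTiter-Glo luminescence following 72 h incubation with compound. Values come from curve fitting of normalized concentration-response data.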
MCF10A rereplic: A quantitative high throughput screen for small molecules that induce DNA re-replication in MCF 10a normal breast cells | MCF 10A DNA re-replication, Hoechst nuclear intensity, 48 h | AID 624296, 2012 | Potency, µM (top dose mostly 46.1 µM), usual class: activators | 350,000 tested, 2.9% active; also: nearly all actives have a fitted effect of over 50% in size
SW480 rereplic: A quantitative high throughput screen for small molecules that induce DNA re-replication in SW480 colon adenocarcinoma cells; SW480 DNA re-replication, Hoechst DNA content imaging, 48 h; Potency, µM (doses to about 46.1 µM), actives largely listed as activators; 340,000 tested, 1.8% active; AID 624297, 2012; also: nearly all actives have a fitted effect of over 55% in size
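Image-based read-out: total Hoechst fluorescence of nuclei (405 nm excitation, 500-530 nm emission), with hits raising the fraction of high-intensity nuclei. SW480 colon cells incubated 48 hr with compounds at 37 C.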
HT1080NT lethal: qHTS for induction of synthetic lethality in tumor cells producing 2HG: qHTS for the HT-1080-NT fibrosarcoma cell line. HT-1080-NT fibrosarcoma viability, CellTiter-Glo ATP luminescence, 48 h. Potency, µM (doses to about 46.1 µM), actives largely listed as cytotoxic. 360,000 tested, 1.6% active. AID 686970, 2013;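 also: NT is the 2HG producing partner of a matched IDH1 knockdown line; nearly all actives have a fitted effect of over 55% in size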
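Read-out is CellTiter-Glo luminescence after 10 minutes at room temperature, following 48 hours' compound treatment of HT-1080-NT cells (750 cells/well, RPMI, 5% FBS, 37 degrees C).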
KB-V1 MDR tox: qHTS assay for MDR1-selective chemotherapeutics: Primary screen using the drug-selected MDR subline cells KB-V1; 400,000 tested, 3.4% active; Potency, µM (titrated, usually from 46.1 µM), hits mostly cytotoxic; KB-V1 MDR cells viability, CellTiter-Glo, 72 h; also: nearly all actives have a fitted effect of over 60% in size
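Cells of the MDR subline KB-V1 are plated, dosed with compound at multiple concentrations, and incubated 72 h at 37 degrees C; CellTiter-Glo is then added and luminescence read after 10 min.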
Of the large screens only hits and unclear results are named; the others gave an inactive call. Calls follow the shape of the dose curve; as a rule, active = well fitted curve in the direction sought with a large enough effect; inconclusive = small, poorly fitted or top-dose-only effect, or another doubt; inactive = no such curve, though single readings can be large; an effect the other way counts as inactive or inconclusive.

Cc1cccc(C2=NN(c3ccccc3)[C@@H](C(=O)N3CCOC3=O)[C@@H]2c2ccc(Cl)cc2)c1	MCF10A rereplic 2.3µM, SW480 rereplic 26µM
COCCN(CC(=O)Nc1cccc(C)c1C)C(=O)C1CCN(S(=O)(=O)c2ccccc2)CC1	KB-V1 MDR tox 9.2µM
CCCn1nc(C(=O)NCC2COc3ccccc3O2)c2ccccc2c1=O (stereo not drawn)	KB-V1 MDR tox 7.3µM
COc1ccc(C(=O)c2c(-c3ccc(OC)cc3)oc3ccccc23)cc1	MCF10A rereplic inconclusive
Cc1ccc2c(c1)c1c(c(=O)n(-c3cccc(Cl)c3)c(=O)n1CC(=O)NCC1CCCO1)n2C (stereo not drawn)	none (no result: HT1080 IDH1KD tx, MCF10A rereplic, SW480 rereplic, HT1080NT lethal)
C=CCOc1ccc(C[C@H](N)C(=O)NC[C@H]2O[C@@H](n3cnc4c(N)ncnc43)[C@H](O)[C@@H]2O)cc1	none
O=C(Oc1cc(=O)oc2ccccc12)c1ccccc1	HT1080 IDH1KD tx 16µM, KB-3-1 tox 5.2µM, MCF10A rereplic 7.3µM, SW480 rereplic 4.1µM, HT1080NT lethal 16µM
O=C1OCCN1C(=O)[C@H]1[C@H](c2ccccc2)C(c2cccc(Cl)c2)=NN1c1ccccc1	MCF10A rereplic inconclusive, SW480 rereplic 18µM
O=S(=O)(c1ccccc1)N1CCN(Cc2cc3c(cc2Br)OCCO3)CC1	KB-V1 MDR tox inconclusive
Cc1ccc(-c2csc3nnc(SCC(=O)N4CCN(Cc5ccccc5)CC4)n23)cc1	KB-V1 MDR tox 6.5µM
O=C(Nc1ccc(N2CCN(C(=O)c3cccs3)CC2)cc1)c1ccccc1Cl	HT1080 IDH1KD tx 9.2µM, KB-3-1 tox 16.4µM, MCF10A rereplic inconclusive, SW480 rereplic 23.1µM, HT1080NT lethal inconclusive, KB-V1 MDR tox inconclusive
CCN1CCN(c2ccc(NC(=O)c3ccccc3F)cc2Cl)CC1	KB-3-1 tox inconclusive, MCF10A rereplic inconclusive
O=C(NC(c1ccc(F)cc1)c1ccc2ccccc2n1)C1CCN(Cc2ccc(Oc3ccccc3)cc2)CC1 (stereo not drawn)	HT1080 IDH1KD tx inconclusive, KB-3-1 tox inconclusive (no result: MCF10A rereplic, SW480 rereplic)
Cc1ccc(CSc2ccc3nnc(-c4ccccn4)n3n2)cc1	KB-V1 MDR tox inconclusive
CCN(Cc1ccccc1)C(=O)c1cc(-c2ccccc2)n[nH]1	none (no result: HT1080 IDH1KD tx, MCF10A rereplic, SW480 rereplic, HT1080NT lethal)
Cc1cn(C)c(CC(=O)N2CCN(c3cccc(C(F)(F)F)c3)CC2)c1C(=O)O	none (no result: HT1080 IDH1KD tx, MCF10A rereplic, SW480 rereplic, HT1080NT lethal)
CC(C)N(C(=O)[C@H]1C[C@H](CC(=O)NCCC2=CCCCC2)C(=O)N2CCc3c([nH]c4cc(-c5ccco5)ccc34)[C@]12C)C(C)C	HT1080 IDH1KD tx inconclusive, KB-3-1 tox 23.1µM, KB-V1 MDR tox inconclusive
O=C1OCCN1C(=O)[C@H]1[C@H](c2ccc(Cl)cc2)C(c2ccccc2)=NN1c1ccccc1	MCF10A rereplic inconclusive, SW480 rereplic inconclusive
Cc1cccc(OCCSc2nc(N)cc(N)n2)c1	KB-3-1 tox inconclusive, MCF10A rereplic inconclusive, SW480 rereplic 16µM, KB-V1 MDR tox inconclusive
O=c1cc(O)c2sc(Nc3ccc(F)cc3)nc2[nH]1	MCF10A rereplic 16.4µM, SW480 rereplic inconclusive
O=C(OCCN1CCCCC1)c1ccccc1Cl	none
Cc1cc(C(=O)N/N=C2\CC(=O)c3ccccc32)c(C)n1-c1ccc(F)cc1	SW480 rereplic 16.4µM
